# Assay outcomes as filed in PubChem BioAssay.
# Rows were chosen to be rich in hits. Some 3.4% of all compounds tested hit in one or more screens of this group.
# MITF inh = inhibitors of human MITF; 650,000 compounds, 0.91% hits; O75030; AlphaScreen MITF homodimerization, bead proximity signal; inhibition, % at 2.6 µM; in the data active = inhibition above about 50%;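 also: 0% = vehicle wells with protein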
# FBW7 activator = human FBW7 E3 ligase activation, primary screen. AlphaScreen FBW7–phospho-cyclin E peptide binding, activator screen. normalized activity (activation), % at 26.1 µM. 650,000 compounds, 0.13% hits. Q969H0; in the data active = normalized activity above about 1.9%;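 also: purified mutant Fbw7 with reduced substrate affinity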
# TEAD-YAP inh = TEAD-YAP interaction inhibition. HEK-TIYL cells, TEAD-Gal4/YAP UAS-luciferase luminescence. inhibition, % at 9.12 µM. 640,000 compounds, 1.4% hits; in the data active = inhibition above about 32%;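 also: 0% = median of test compound wells and 100% = reference inhibitor wells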
# GPR151 ag = activates the human receptor GPR151 | Q8TDV0 | PathHunter beta-arrestin GPR151 cells, luminescence | activation, % at 11.2 µM | 650,000 compounds, 1% hits; in the data active = activation above about 4.9%;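 also: 0% = median of compound wells and 100% = cells with positive control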
# GPR151 conf act = human GPR151 activation, confirmation screen. shares compounds with GPR151 ag. GPR151 PathHunter beta-arrestin cells, luminescence, 90 min; % of EA-reagent control over plate median. activation, % at 11.2 µM. 6,700 tested, under 10 active;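 active = mean percent activation across replicates above the confirmation screen cutoff of 4.91%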
# GPR119 ag = counter-screen for GPR151 activators: effect on human GPR119; GPR119 PathHunter beta-arrestin cells, luminescence, 90 min; 0 = compound-well median, 100 = enzyme-acceptor control; 6,700 compounds, 0.3% hits; shares compounds with GPR151 ag; activation, % at 11.2 µM;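 active = mean percent activation in the counterscreen above 29.09%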;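 also: counterscreen on off-target GPR119 to flag nonselective hits from the GPR151 activator screen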
# * hit, by the source's call; . = not tested or not shown; ! = not confirmed by another sample.
SMILES,MITF inh,FBW7 activator,TEAD-YAP inh,GPR151 ag,GPR151 conf act,GPR119 ag
CCOC(=O)c1c(NC(=O)CSc2nnc(CNC(=O)c3ccc(OC)cc3)n2-c2ccc([N+](=O)[O-])cc2)sc2c1CCCCC2,7,0,1,5.9*,1,-8
C=CCc1cc(/C=C2/NC(=O)N(Cc3ccccc3F)C2=O)cc(OC)c1O,-8,0,18,-1,.,.
C[C@H]1CC[C@@]2(OC1)O[C@H]1C[C@H]3[C@@H]4CC[C@@H]5C[C@@H](O)CC[C@]5(C)[C@H]4CC[C@]3(C)[C@H]1[C@@H]2C,9,0,9,5.6*!,1,-8
CCCNc1nc(N2CCCC(C(=O)N(CC)CC)C2)nc2c1ncn2CCN1CCCC1=O (centres undefined),-1,0,-15,0,.,.
COCCCC1CCN(Cc2nc(-c3ccccn3)no2)CC1,-3,0,-9,6.7*,0,0
C[C@H]1O[C@@H](O[C@H]2[C@@H](O)C[C@H](O[C@H]3[C@@H](O)C[C@H](O[C@H]4CC[C@@]5(C)[C@H](CC[C@@H]6[C@@H]5C[C@@H](O)[C@]5(C)[C@@H](C7=CC(=O)OC7)CC[C@]65O)C4)O[C@@H]3C)O[C@@H]2C)C[C@H](O)[C@@H]1O,8,0,.,0,.,.
CCOC(=O)c1ccc(NC(=O)c2sc(NC(=O)c3ccc(C)c([N+](=O)[O-])c3)c(C(=O)OCC)c2C)cc1,15,1,9,-1,.,.
CC(C)NC(=O)CN(c1cccc2ccccc12)S(C)(=O)=O,-16,0,3,8.4*,0,-2
CS(=O)(=O)N(CC(=O)NC1CC2CCC1C2)c1cc(Cl)c(Cl)cc1Cl (centres undefined),4,0,5,1,.,.
CC1CCN(C(=O)N2c3ccccc3Sc3ccccc32)CC1,12,0,-4,1,.,.
O=C(N/N=C/c1cccc2ccccc12)c1ccccc1[N+](=O)[O-],10,0,3,11*,0,-5
CCC(C)C1N=C2c3ccccc3N=C(SCC(=O)N3CC(C)CC(C)C3)N2C1=O (centres undefined),3,0,0,12*,1,8
Cc1sc2nc(Cc3ccccc3)n(C3CCN(C(=O)c4ccco4)CC3)c(=O)c2c1C,6,0,-6,1,.,.
Cc1csc2ncc(C(=O)N3CCc4ccccc43)c(=O)n12,7,0,-15,7.9*,2,-2
C=CCc1ccccc1OCCCCNCCCOC,24,0,2,1,.,.
CSc1ccc(-c2ccc3c(c2)CC(CNC(=O)C2CCOC2)O3)cc1 (centres undefined),3,0,7,7.9*,0,-1
COc1ccc(/C=C2\C(=O)N(c3cccc(Cl)c3)N=C2C)cc1[N+](=O)[O-],-3,0,-5,1,.,.
O=C(CN1C(=O)/C(=C\c2ccc(Cl)cc2)Sc2ccccc21)NCc1ccco1,11,0,3,-1,.,.
COc1ccc(-c2nc(CCNS(=O)(=O)c3ccc(C)cc3)cs2)cc1,12,0,12,0,.,.
NC(CC(=O)O)C(=O)O (centres undefined),12,0,-17,7.8*,0,3
Cc1cc(C(=O)Nc2ccc(Br)c(C)n2)ccc1[N+](=O)[O-],16,0,-69,5.0*,-1,-2
O=C(NCCCN1CCCC1=O)c1cccc(-c2ccc(C(=O)NC3CC3)cc2)c1,14,0,-8,6.1*,1,-1
C#CCN(CC#C)c1cccc(Cl)c1,11,0,-3,8.2*,-1,-6
COc1ccc(-c2c(OC(=O)COc3ccc(C)cc3)ccc3oc(=O)sc23)cc1,9,0,6,2,.,.
COc1cccc(N2C(=O)NC(=O)/C(=C/c3cc(OC)c(OC)cc3OC)C2=O)c1,5,0,-6,4,.,.
SMILES,MITF inh,FBW7 activator,TEAD-YAP inh,GPR151 ag,GPR151 conf act,GPR119 ag
Clc1cc2nc(-c3ccco3)c(-c3ccco3)nc2cc1Cl,21,0,-3,-1,.,.
Cc1cccn2c(CN(C)CCC3CCOCC3)c(C(=O)N(C)CCc3ccccc3)nc12,2,0,5,6.2*,0,-4
Nc1ccc2nc(/C=C/c3nc4ccc(N)cc4[nH]3)[nH]c2c1,20,0,16,2,.,.
COc1ccc(N2C(=O)/C(=C/c3ccc(OCC(=O)O)cc3)NC2=S)cc1,0,0,1,0,.,.
COc1ccc2[nH]c(C)c(Br)c(=O)c2c1,-3,0,6,6.4*,0,5
COc1ccc(/C=C2/C(=O)N(c3ccc(C)c(C)c3)N=C2C)cc1[N+](=O)[O-],3,0,3,1,.,.
CCOC(=O)C1=C(C)N=c2s/c(=C\c3ccc(-c4ccc(OC)cc4[N+](=O)[O-])o3)c(=O)n2C1c1ccc(N(C)C)cc1 (centres undefined),-11,0,-5,0,.,.
COc1cccc(CN2CCN(Cc3ccco3)[C@@H](C)C2)c1,3,0,2,-1,.,.
N#Cc1c(NC(=O)c2nn3c(C(F)(F)F)cc(-c4cccs4)nc3c2Cl)sc2c1CCCCC2,7,0,-3,0,.,.
CN(C)c1ccc(NC(=S)NC(=O)c2ccccc2)cc1,18,0,-65,-2,.,.
CC(=O)c1ccccc1NC(=O)CSc1n[nH]c(N)n1,2,0,8,8.0*,0,6
C=CCNC(=O)c1ccccc1NC(=O)CN(c1cccc([N+](=O)[O-])c1)S(C)(=O)=O,11,1,4,13*,1,-6
Cc1ccc([N+](=O)[O-])cc1S(=O)(=O)Nc1cccc(-c2cn3cccnc3n2)c1,3,0,-6,6.1*,0,12
Cc1ccc2c(c1)N(CC(=O)NCCO)C(=O)C(C)O2 (centres undefined),13,0,1,1,.,.
CCOC(=O)Cc1csc(NC(=O)CSc2nc(C)cc(C)n2)n1,-2,0,-3,5.6*,0,-1
Cc1nc2c(-c3ccccc3)c(C)nn2c(C)c1CCC(=O)Nc1ccccn1,1,0,-1,5.0*,0,3
CCCc1cc(C(=O)Nc2ccc(OC)cc2OC)no1,-1,0,-18,17*,0,-4
O=C(CN(Cc1ccccc1F)S(=O)(=O)c1ccc(Cl)cc1)NCCCO,5,0,11,6.0*,1,8
CCCCc1nc2ccccc2c(C(=O)O)c1C,8,0,7,3,.,.
CC(C)CCNC(=O)CN(Cc1cccs1)C(=O)Cn1nnc(-c2ccc(F)cc2)n1,5,0,10,-1,.,.
CC(=O)Nc1ccc(Nc2nc(-c3csc4ccccc34)nc3c2ncn3Cc2ccc(C(F)(F)F)cc2)cc1,5,0,1,2,.,.
CCN(CC)C(=S)SCc1cn2cccc(C)c2n1,-3,0,-12,1,.,.
